Laboratory results: PubChem BioAssay AID1508600 (Functional Genomics Laboratory (NCATS/FGL), 2020)
About 3,700 (7%) of roughly 53,000 sequences were called active.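 The calls were made as follows: active = gene knockdowns whose robust z-score for IL-1 alpha signal is at least 2 or at most -2, so actives lie on both sides; inactive = the rest.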 The entries come from a sample that favours actives as a whole.

assay: Components of the Cytosolic LPS Sensing Pathway: Gene Identification via Genome-wide siRNA Screen; conditions: RAW264.7 macrophages, IL-1a HTRF, actives lie on both sides, screened at 100 nM (by protocol), cells primed 5 h with Pam3CSK4 first;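 also: robust z of the log signal after scaling to non-targeting control siRNA wells of the plate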
Method in brief: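 Knockdown: 100 nM siRNA, 48h, RAW264.7. Stimulation: Pam3CSK4 5 h, then LipidA via TransIT-TKO 24 h. Output: supernatant IL-1a HTRF, negative-control-normalized, log robust z-score; viability by CellTiter-Glo.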

Sequence	z-score
GGUGGUCUACUUCACCGCATT against Slc6a20a	0.466 (inactive)
GGAUUCAUAGACUUCAUAGTT against Impdh1	0.608 (inactive)
GGCGGAAAUCAAAGGAGGATT against Dnmt1	0.791 (inactive)
CGUCGUGGUUGGUAUGUAATT against Sacs	-1.18 (inactive)
GGUGCAAACUAAAAAUCUUTT against Enc1	2.73 (active)
GGAUUUCCUUUUAAGACUUTT against Rab3il1	-0.71 (inactive)
CGGCAAGCCCAAAAAGGUCTT against Dlx3	-2.34 (active)
GCUCUAUUUGACCACCUCATT against Gdpd1	-0.898 (inactive)
GCCACGAAGGUACUAUGUATT against Tbce	0.176 (inactive)
GGAGAAAAAGAGAUAAGGUTT against Ppp2r2b	-0.893 (inactive)
GCAGCAAUACAUCCUUCAUTT against Cdh1	1.12 (inactive)
GGGCCUGUACAUCUUCCAATT against Anpep	0.926 (inactive)
GGAAACUUUCUAAAUGCUGTT against Pja1	-0.0964 (inactive)
GCUAUUUAUCACCAAGACATT against Plpp6	-1.64 (inactive)
GGAAAUUUGGAAAUUGCCUTT against Ntm	2.46 (active)
GGCAGUUGAUUCCUUUAAATT against Baz1a	0.0425 (inactive)
CGUGGUAGACACUGUGGUATT against Plin1	1.61 (inactive)
CGUUUCAGAGUGUUUGUGGTT against Lgalsl	-0.173 (inactive)
GGCUACAAGUGGGAAUUCATT against Cmtm2b	1.61 (inactive)
GGAAAAUCAACAGCAUCAATT against Olfr661	-0.642 (inactive)
GGAGACAUUCACUGUCUUCTT against Ephb4	-0.322 (inactive)
GGUACCUCUUCUCCUAAAGTT against Vps16	0.106 (inactive)

Sequence	z-score
GCUGAACUGUCUCAGCUCATT against Tmem81	2.06 (active)
GGGAGAGUCUUGGCAACUUTT against Btbd17	-2.12 (active)
UUACUGGUUGCUGUUGUGGTT against Alyref	1.35 (inactive)
GGAAUCCUCUGAAUAACCUTT against Vmn1r172	-1.14 (inactive)
CCUGAACGUGAGUGGAGAATT against Man1c1	-0.8 (inactive)
GGAGUCUCUGAAGAAAACATT against Hus1	-0.596 (inactive)
GGCAUGAUGAUAUUUGAAATT against Glrp1	-0.142 (inactive)
GCUACUCCAUUUACAUCUATT against H2bc1	-0.122 (inactive)
GGUAUUGAAAUGGAAAAGGTT against D6Wsu163e	-1.2 (inactive)
CCGGCAGACCUGUGACAUUTT against Rgs14	0.0166 (inactive)
GCUCUUAGAGAUUUGUUUGTT against Usp14	0.389 (inactive)
GCUAACACUGCGCUUGGAATT against 1700067K01Rik	-1.39 (inactive)
GGAGGUGGUGCUUAAAGGUTT against Rnf122	0.41 (inactive)
CCAAAGAUGCUCCUCACCUTT against Olfr197	-0.158 (inactive)
GUCCCACUCAGGAGAAUUUTT against Lrrc61	0.917 (inactive)
GGGCAGUUUUACAAAUGUUTT against Fbxw8	0.985 (inactive)
GGAUACAAAUCCAGAUUCUTT against Pex26	-0.982 (inactive)
GCCACUCUUUAAGAAUCUATT against Abcf1	-0.552 (inactive)
GGAGGAAAUGAAAACCUUUTT against Cep89	-0.823 (inactive)
GGCCCACGUCCUGUACAUUTT against Tdrd1	3.38 (active)
GGAAGACAGGCAUAAAAAATT against Slc41a2	-1.38 (inactive)
GGCUUAUUGGAAGAGGACGTT against Ier5	0.559 (inactive)

Sequence	z-score
GGUGGAAAGUGCAUAGACATT against Notch3	0.789 (inactive)
GGUGGAUAAAGCUUAAAUATT against V1rg10	-0.258 (inactive)
GGAAUUGGUCUAUAUGCGUTT against Il2ra	-1.02 (inactive)
GGGAAAUUUACAGAAAGUGTT against Igtp	0.956 (inactive)
GGACAUUUUUAUUAGUGGATT against Gtpbp8	1.04 (inactive)
GGAUCACAGCAGAAGAAAUTT against Tmem144	-2.95 (active)
GCAAUUACCAGUAUGCUACTT against Tbx19	0.914 (inactive)
GGCUACCUACAGCACCAACTT against Esyt1	-1.58 (inactive)
GGAAAUCCUGAAGUUUCCUTT against Grk5	4.41 (active)
GGACUUGAUGACAGUGAAUTT against Strada	-2.27 (active)
GCUAGGACUACAGCUGGGATT against Snrnp48	-2.56 (active)
GCAAUCUCUCCUUUUGUGATT against Olfr1128	0.426 (inactive)
GGAGUAGCUGUUCUAAUUGTT against Scamp5	-1.65 (inactive)
GGUUCUGACUUGAGAAAACTT against Clba1	1.41 (inactive)
GGAUACAAUCCUUUUGGAUTT against Dnajb1	0.205 (inactive)
GGUGACCUACAAGAUUUGUTT against Csdc2	-0.801 (inactive)
GGGUGUGUUGGAUACCUAUTT against Adig	2.03 (active)
CCGGAUGGGAAUCGCUAAATT against Slc22a13b	2.17 (active)
CGACUGAUAGAUGAGUAAATT against C130026L21Rik	0.424 (inactive)
GCAUCAGAGAAGUGCGAGCTT against Pafah2	-0.0121 (inactive)
GGAGAUGGACUCACUGAUGTT against Zscan20	-1.32 (inactive)
GCUGGAGAUCAUCCUUCAGTT against Rph3al	0.742 (inactive)

Sequence	z-score
CCUGAAAAGCUAUUGGGUATT against Baat	-0.196 (inactive)
GGCUGCUUAUAAAAUUUUCTT against Mipep	0.398 (inactive)
GGAUGAUGACAUUCACUUATT against Ntan1	-0.619 (inactive)
GGAAAAGAUAACUCAGACATT against Hrg	0.727 (inactive)
CGACCCUCUAAGGAUAUGCTT against Zfp456	1.01 (inactive)
GGAGAAGAGUCAAGAGCUCTT against Vxn	0.103 (inactive)
GGAAGAAUCUGUUACUUUUTT against Rad1	-0.693 (inactive)
GGAAUUUGCUGCCCUCCUATT against Smad3	-0.206 (inactive)
GCUCCUGUGAUUGAUGCAGTT against Dync1h1	0.528 (inactive)
GGAGUUUGUUAAUUUCGCATT against Rundc3a	0.612 (inactive)
GGCUUCAGUGAUGAAUGAATT against Tor1aip1	-0.594 (inactive)
CCUGAAAGUCGUUUAUCGCTT against Il7r	2.74 (active)
CCAAAUAUCCGGCCAUGACTT against Lgals6	-0.877 (inactive)
GGACUCAUAUCCUUACAUATT against AI854703	-0.0584 (inactive)
GGCCAAUAAAGACUGGUUUTT against Rps15	1.69 (inactive)
GCCUGUGGUGAUUCUCUUGTT against Tmem53	-0.093 (inactive)
GGAAGUUUGCUCAAUCUCATT against Jarid2	1.12 (inactive)
GCUGGUCUUUCAAGUCAAGTT against Stat5b	2.62 (active)
GGAGUCCAAGUUUAAGGAATT against 4930522H14Rik	-1.65 (inactive)
GCACUUGUGACUUAUUGGATT against Vmn2r-ps11	0.506 (inactive)
GCGGCUUUACAAGGAUGACTT against Elob	2 (active)
GGGUGAACUCGGACAUUGATT against Spata19	-0.754 (inactive)

Sequence	z-score
GGGAAGUUCAUAUUGAUCCTT against Gsdma	0.691 (inactive)
GGUUCGUCAUACCUCCUCATT against C77080	-0.00884 (inactive)
CGUCUCAACAGAGUUGGAGTT against Prmt2	1.94 (inactive)
GCUAACCCUCGUUUAGAAGTT against Apol9b	0.529 (inactive)
GGACAGCUUCAUCAAGCCUTT against Cep89	-0.628 (inactive)
GGAUAGCUCAUGAUGCUGUTT against Usp13	-0.885 (inactive)
GGAAGAGAAACGACAAAAUTT against Olfr293	1.46 (inactive)
GGGUGCGGAAAUUCAUUAATT against Mpv17l2	0.803 (inactive)
GGCAGAAAAUUGUUCUUAUTT against Cpt1a	-1.49 (inactive)
GGUGAAGAGCUUCUUGAUCTT against Zfyve27	-0.362 (inactive)
GGUGCUCAUGCAGGUCCAUTT against Slc25a25	-0.356 (inactive)
CGGGACACUUGAAUUGGCUTT against Frmd4a	-2.25 (active)
CCCGACUGAAUGCUCGGAUTT against Rnf220	0.386 (inactive)
GGUGUUCUUGAGCUGUGAGTT against Igfbp7	-2.32 (active)
GGAGCUGUUUUCUGUGAAGTT against Mrps2	0.0283 (inactive)
GGACCAGUUUAUCCAGCACTT against Mc3r	-0.699 (inactive)
GGAAAAUCCCUGUGUCCGATT against Spdye4a	-1.34 (inactive)
GGGUUCUGGGAAGGUAUAUTT against Olfr705	-2.54 (active)
GCAUAACCAAGUGUGAUGCTT against Actrt2	-0.439 (inactive)
